Test results reported in PubChem BioAssay (NCI).
This is part of a sample that, as a whole, favours compounds with a hit. Of some 79,000 tested, about 15% had one in any assay. Values without a mark were called inactive. Activity calls are given as the source filed them. Cut-off read from the data, not from the text of the source: active = growth inhibition above about 70%; inactive = the rest.

Assay: NCI Yeast Anticancer Drug Screen. Data for the cln2 rad14 strain (AID 165);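 note: 0% = growth equal to vehicle treated cultures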
Conditions: S. cerevisiae cln2 rad14 strain, at 50.0 µM (retest, dose inferred, filed as 5.0), hits give high values
Method in brief: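 Yeast strain cln2 rad14, bearing defects in cell cycle control and DNA repair, serves as the test system; values reflect growth inhibition compared with vehicle.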

Row | SMILES | growth inhibition
1 | CCOP(=O)(OCC)/C(C#N)=C/c1ccc(Oc2ccccc2)cc1 | 98% (active)
2 | CC(=O)Nc1ccc(S(=O)(=O)/N=C2\C=CC(=O)c3ccccc32)cc1 | -6%
3 | CCCC#CCCOC(=O)c1cc([N+](=O)[O-])cc([N+](=O)[O-])c1 | 76% (active)
4 | COc1cccc2c1OC(c1ccc(Cl)cc1)C([N+](=O)[O-])=C2 (stereo not given) | 95% (active)
5 | c1ccc(-n2c3ccccc3c3ccccc32)cc1 | -12%
6 | CCOC(=O)C(NC(C)=O)[CH](c1ccccc1)[Sn]([c]1ccccc1)([c]1ccccc1)[c]1ccccc1 (stereo not given) | 92% (active)
7 | C/C(CCn1[nH]c(=O)ccc1=O)=N\Nc1ccc([N+](=O)[O-])cc1[N+](=O)[O-] | 81% (active)
8 | N#CC(O)C(Br)(Br)Br (stereo not given) | 18%
9 | COc1ccc(N)c([N+](=O)[O-])c1 | 10%
10 | CC(C)O[C@H]1N(C2CC(N=[N+]=[N-])C(CO)O2)C(=O)NC(=O)[C@]1(C)Br (stereo not given in full) | 37%
11 | COc1ccc(C(=O)C2C(=O)C(=O)OC2C2OC(=O)C(=O)C2C(=O)c2ccc(OC)cc2)cc1 (stereo not given) | 1%
12 | O=[N+]([O-])c1c(Cl)c(Cl)c(O)c(Cl)c1Cl | 64%
13 | Cc1ccc(C)c(NC(=O)CCC(=O)CC(=O)c2ccncc2)c1 | 3%
14 | CC(C)CCCC(C)C1CCC2C3CC=C4CC(OC(=O)Nc5ccc(S(=O)(=O)c6ccc(F)cc6)cc5)CCC4(C)C3CCC12C (stereo not given) | 9%
15 | COc1ccc(/C=C(/NC(=O)c2ccccc2)C(=O)Nc2ccccc2)cc1OC | -24%
16 | C=C(Br)CN(CC(=C)Br)C(C)=O | 24%
17 | CCN(C(C)=O)c1ccc2c(c1)Cc1ccccc1-2 | 96% (active)
18 | NN(c1ccccc1)c1cccc2ccccc12 | 95% (active)
19 | C#CCN1CCN(C(=S)N/N=C(\C)c2ccccn2)CC1 | 99% (active)
20 | CC(C)OC(=O)C1C=CCc2c(O)ccc(O)c21 (stereo not given) | 22%

Row | SMILES | growth inhibition
21 | CC(=O)C1C(=O)C=C(C)OC1=O (stereo not given) | 13%
22 | CCOC(=O)c1[nH]n(-c2ccccc2)c(=O)c1/C=N/C(=S)N=Nc1c(O)[nH]c2ccccc12 | -20%
23 | N#Cc1c(Cl)nnc(-c2ccccc2)c1-c1ccccc1 | 66%
24 | CC(=O)Oc1c(O)c2ccccc2c2ccccc12 | 95% (active)
25 | Cc1cccnc1NC(=S)Nc1ccccc1Cl | 99% (active)
26 | CCOC(=O)/C(=C\c1cccc(OC)c1)C(C)=O | 86% (active)
27 | c1ccc(C(c2ccccc2)c2ccc3ccccc3n2)cc1 | 45%
28 | O=c1cc(CSc2ccc(Cl)cc2)occ1O | 18%
29 | COc1cc(NCCCCCNC2CCCCC2)c2ncccc2c1 | 32%
30 | CC(=O)OCc1ccc([N+](=O)[O-])o1 | 96% (active)
31 | O=C(O)Cc1cccc2cc3c(ccc4ccccc43)cc12 | 44%
32 | Cc1cccc(N2C(=O)c3ccccc3C2(c2ccccc2)N2CCCCC2)c1 (stereo not given) | -2%
33 | O=C(/C=C/c1ccccc1)CCN1CCOCC1 | 84% (active)
34 | C=CCCCCCCCCC(=O)CCCCCCCCC=C | 3%
35 | Cc1ccc(O)c(C(C)c2ccccc2)c1 (stereo not given) | 96% (active)
36 | COC(=O)c1nc(N)nc(C(=O)OC)c1C(=O)c1ccccc1 | 1%
37 | Cc1ccc(S(=O)(=O)Oc2ccc(C(C)(C)C)cc2Cl)cc1 | -3%
38 | CCCCCCCCCCCCCCC[N+]1(CC)CCCCC1 | 99% (active)
39 | CC12CCC(=O)C=C1C=CC1C2CCC2(C)C1CCC21CCC(=O)O1 (stereo not given) | 99% (active)
40 | CC(C)N(C(=O)C12C3C4C1C1C2C3C41I)C(C)C (stereo not given) | 28%
